# In the library only some 3.5% were active in any assay of this set; here they are far more common.
# Mac1 fbg enh: enhancers of CD11b/CD18 adhesion to fibrinogen, primary screen, K562 cells, luminescence. hit rate 0.07% among 93,000. ATPlite luminescence. AID 1499, 2009. activation, % at 10 µM. Integrin beta-2 (Homo sapiens) + Integrin alpha-M (Homo sapiens), P05107+P11215;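 active = 10 µM primary screen giving 50% or more activity, confirmed by 40% or more on retest at that dose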
# ERb coact inh: inhibitors of ERβ-SRC1 coactivator interaction, primary screen, biochemical, TR-FRET, ERβ LBD, SRC-1 peptide; hit rate 1.3% among 86,000; TR-FRET ER-beta LBD / SRC1-Cy5 peptide binding; receptor agonist-loaded with 1 µM estradiol; Estrogen receptor beta (Homo sapiens), Q92731; AID 633, 2007; inhibition, % at 25.6 µM;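 active = compounds whose percent inhibition of the receptor-coactivator binding signal exceeds about 50% in the single-dose screen, limit read from the data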;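 note: 0% = receptor plus peptide wells without compound and 100% = peptide-only wells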
# Target sequence (Q92731 whole entry, looked up, the tested form may be a part): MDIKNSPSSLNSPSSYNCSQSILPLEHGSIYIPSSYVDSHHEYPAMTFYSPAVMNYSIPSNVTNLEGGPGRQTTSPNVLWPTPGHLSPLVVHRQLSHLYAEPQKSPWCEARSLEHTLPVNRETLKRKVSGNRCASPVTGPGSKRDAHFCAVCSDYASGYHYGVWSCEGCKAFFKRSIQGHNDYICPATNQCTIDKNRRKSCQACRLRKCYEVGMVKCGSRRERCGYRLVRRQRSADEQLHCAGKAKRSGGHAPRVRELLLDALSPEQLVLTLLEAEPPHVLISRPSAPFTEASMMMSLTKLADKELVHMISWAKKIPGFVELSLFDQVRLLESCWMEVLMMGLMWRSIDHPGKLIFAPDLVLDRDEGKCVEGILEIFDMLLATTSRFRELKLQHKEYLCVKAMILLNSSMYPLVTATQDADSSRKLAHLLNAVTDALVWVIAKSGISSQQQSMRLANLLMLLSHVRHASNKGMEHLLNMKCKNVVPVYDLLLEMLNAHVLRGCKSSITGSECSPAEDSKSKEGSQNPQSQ
# ERa coact inh: ERα–SRC-1 coactivator interaction inhibitors, primary screen, biochemical, TR-FRET, ERα LBD, estradiol-bound; hit rate 1.7% among 86,000; inhibition, % at 25.6 µM; Estrogen receptor (Homo sapiens), P03372; TR-FRET ER-alpha LBD / SRC-1 peptide; in the data active = inhibition above about 50%;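 note: 0% = receptor plus peptide control and 100% = peptide only without receptor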
# Mac1 fbg inh: inhibitors of CD11b/CD18 adhesion to fibrinogen, primary screen, K562 cells, luminescence; ATPlite luminescence; Mn2+ added to activate the integrin; hit rate 0.54% among 93,000; inhibition, % at 10 µM; Integrin beta-2 (Homo sapiens) + Integrin alpha-M (Homo sapiens), P05107+P11215;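 active = primary inhibition of 50% or more at 10 µM, then 40% or more on retest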
# ERa SRC1 pot: enhancers of ERα–SRC-1 coactivator binding, primary screen, biochemical, TR-FRET, ERα LBD, low estradiol; AID 639, 2007; hit rate 1.3% among 86,000; coactivator binding (% of control), % at 25.6 µM; Estrogen receptor (Homo sapiens), P03372; TR-FRET ERalpha-LBD/SRC-Cy5 coactivator binding, 2 h; 100 = basal binding, no effect; in the data active = activity above about 200%;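 note: binding measured in presence of low estradiol as agonist stimulus; 0% = peptide alone without receptor and 100% = receptor with peptide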
# FAK blocker: FAK kinase inhibitors, primary screen, biochemical | Focal adhesion kinase 1 (Homo sapiens), Q05397 | biochemical FAK kinase activity assay | inhibition, %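 (tested at 7 µM)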 | hit rate 0.84% among 97,000 | AID 727, 2007; in the data active = inhibition above about 19%;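 note: 0% = DMSO and 100% = reference compound high control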
# Starred values were filed as active, the others as inactive; nt = no result given; + = active, no number; ! = repeats disagree; [ ] = dose if it differs, or a comment.
SMILES,Mac1 fbg enh,ERb coact inh,ERa coact inh,Mac1 fbg inh,ERa SRC1 pot,FAK blocker
COC(=O)c1ccc(CN(C(C)=O)c2ccccc2)o1,13,-8,-8,3,115,-3
O=C(Nc1ccc2c(c1)nc1n2CCOC1)c1ccco1,-4,-12,2,-7,122,-1
N=C1C(c2nc3ccccc3c(=O)[nH]2)=C(O)CN1c1ccccc1,-4,nt,nt,20,nt,2
c1ccc2c(c1)oc1c(NCc3ccc4c(c3)OCO4)ncnc12,-7,-5,-3,39,378*[fluorescence artefact?],nt
COC(=O)c1ccc(-c2n[nH]c(=O)c3ccccc23)cc1,nt,-2,1,nt,296*[fluorescence artefact?],2
Cc1cccc(OCCNC(=O)c2cc(-n3cnnc3)ccc2Cl)c1,0,nt,nt,14,nt,1
O=C(NCc1ccco1)c1cc2c(s1)CSC2,2,65*,71*,-10,77,11
Fc1ccc(CNc2nc3ccccc3n3cnnc23)cc1,-4,1,84*,2,306*[fluorescence artefact?],-2
CCN1CCn2c1nc(N1CCOCC1)nc2=O,-2,27,21,0,98,0
CCCSc1nc2c(c(=O)[nH]c(=O)n2C)n1Cc1ccc(C)cc1,4,33,67*[fluorescence artefact?],4,119,-2
Cc1ccccc1Oc1cccc(C(=O)/C(C#N)=C/N(C)C)c1,-1,3,-2,-5,78,2
O=c1[nH]c2cc3c(cc2cc1CN(Cc1cccs1)Cc1nnnn1Cc1ccco1)OCCO3,0,50,51*,4,124,10
CCc1c(C)sc(NC(=O)c2cc(C)no2)c1C#N,-2,-4,-3,6,100,0
CCCN1CCCc2cc(CN(CCCN3CCOCC3)C(=O)Nc3ccc(OCC)cc3)ccc21,0,6,3,65*,94,3
CC(C)c1nc2sc3c(SCC(=O)NCc4ccco4)ncnc3c2c2c1CCC2,73,12,11,-14,+[fluorescence artefact?],nt
Cc1cccc(OCC(=O)Nc2ccc(N3CCCC3)cc2)c1C,64,59*[fluorescence artefact?],95*[fluorescence artefact?],-5,6,nt
CC1=C(SCCC#N)S/C(=C2\SC(C)=C(SCCC#N)S2)S1,48,53*,81*,-5,43,1
C=CCn1c(SCC(=O)Nc2ccc3c(c2)OCO3)nc2ccccc2c1=O,1,98*[fluorescence artefact?],-1,11,105,3
COc1ccccc1-c1nnc2sc(-c3cnccn3)nn12,-3,65*,52*[fluorescence artefact?],8,59,2
O=C(NC1CCCCCC1)c1ccc2c(=O)n3c(nc2c1)CCCCC3,1,-10,-2,-33,110,2
COc1ccccc1NC(=O)N1CCN(c2ccccc2F)CC1,2,-5,-7,-28,107,1
NC1=NC2(CCCCC2)n2c(nc3ccccc32)N1,2,3,52*[fluorescence artefact?],22,36,-3
Cc1cc(C)nc(NC(=O)c2ccc(Cl)c(Cl)c2)n1,-1,-2,4,-3,99,2
Cc1cccc2cc(CN(Cc3cccs3)Cc3nnnn3Cc3ccccc3)c(=O)[nH]c12,-5,nt,nt,8,nt,0
COc1ccccc1NS(=O)(=O)c1ccc(C(=O)OCC(=O)NCc2ccco2)cc1,18,45,73*[fluorescence artefact?],-9,63,2
SMILES,Mac1 fbg enh,ERb coact inh,ERa coact inh,Mac1 fbg inh,ERa SRC1 pot,FAK blocker
Cc1cc(-c2ccco2)c(C#N)c2nc3ccccc3n12,43,48,81*[fluorescence artefact?],1,86,nt
O=C(Nc1ccc2c(c1)OCO2)c1cnn2c(C(F)(F)F)cc(-c3ccco3)nc12,14,27,26,-2,85,1
CCCCCCn1c(NCC)nc2c1c(=O)n(C)c(=O)n2C,-7,-18,-22,73*,139,-2
O=C(OCC(=O)N1CCN(C(=O)c2ccco2)CC1)c1sc2cc(F)ccc2c1Cl,6,4,2,-16,116,-1
Cc1ccc(-n2c(SCc3cc(=O)n4ccsc4n3)nnc2-c2cccnc2)c(C)c1,4,62*,75*[fluorescence artefact?],-9,120,-2
COc1ccc(C2=NN(C(=O)CSc3cn(C)c4ccccc34)C(c3ccc(OC)cc3)C2)cc1 (stereo not given),4,0,-5,-4,639*[fluorescence artefact?],7
Cc1cccc(N2CCN(C(=O)CSCc3c(C)noc3C)CC2)c1C,-9,-7,0,99*,123,-1
Cc1cc(C)cc(OC(=O)CCN2C(=O)c3ccccc3C2=O)c1,nt,-3,1,nt,100,3
COc1ccc(/C=C\c2onc(C)c2S(=O)(=O)N2CCC(C(=O)NCCC(C)C)CC2)cc1,2,-22,-1,-13,107,-2
CCc1cc2cc(C)cc(C)c2nc1SCC(=O)N1CCCC1,nt,9,5,nt,131,2
CCN=C1SC(CC(=O)NC(C)C)C(=O)N1CC (stereo not given),-1,-26,3,-20,853*[fluorescence artefact?],-1
O=C(CN1CCN(Cc2ccccc2)CC1)N1CCCc2c1c(=O)oc1ccc(O)cc21,0,-10,16,18,82,3
O=C1CSc2ccccc2N1Cc1ccccc1F,-4,-1,-23,5,115,-2
O=C(Nc1ccc2c(c1)C(=O)N(C1CCCCC1)C2=O)C1CCCO1 (stereo not given),4,-2,3,-3,84,2
COc1ccc(C)cc1NC(=O)c1cc2cc3ccc(C)cc3nc2o1,nt,-20,40,nt,209*,-4
CCSc1nc2c(cnn2-c2ccc(C)c(C)c2)c(=O)[nH]1,51,65*[fluorescence artefact?],70*[fluorescence artefact?],5,239*[fluorescence artefact?],-1
CC(Sc1ccccn1)C(=O)Nc1ccc(S(N)(=O)=O)cc1 (stereo not given),2,0,-4,-1,92,-2
CC(Oc1ccc(Cl)cc1Cl)C(=O)Nc1ccncc1 (stereo not given),-4,-8,-2,57*,91,6
COC(=O)c1ccc(Cn2cnc3c(sc4nc(N5CCOCC5)c5c(c43)CCCC5)c2=O)o1,88,36,10,16,203*,nt
O=C(Nc1cccc(S(=O)(=O)c2cccc(NC(=O)C3CC3)c2)c1)C1CC1,-3,-5,2,6,115,-1
N#Cc1c(NC(=O)CSc2ncccn2)oc(-c2ccccc2)c1-c1ccccc1,nt,45,60*,nt,60,8
CCOc1cccc2cc(C(=O)Nc3cc(C)on3)c(=O)oc12,62,29,33,3,468*[fluorescence artefact?],-1
Cc1cccc(CCNS(=O)(=O)c2ccc(S(=O)(=O)N3CCCCC3)cc2)c1,0,2,-1,-6,103,-3

# Source: PubChem (several laboratories)
